According to PubChem BioAssay AID1508600 (Functional Genomics Laboratory (NCATS/FGL), 2020):
About 3,700 (7%) of roughly 53,000 sequences were called active.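 How the source made its calls: active means gene knockdowns whose robust z-score for IL-1 alpha signal is at least 2 or at most -2, so actives lie on both sides; inactive means the rest.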 The sample as a whole holds a higher share of actives than the screen did.

Assay: Components of the Cytosolic LPS Sensing Pathway: Gene Identification via Genome-wide siRNA Screen;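 further: robust z of the log signal after scaling to non-targeting control siRNA wells of the plate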
Conditions: RAW264.7 macrophages, IL-1a HTRF, actives lie on both sides, screened at 100 nM (by protocol), cells primed 5 h with Pam3CSK4 first
Summary of the method: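 Knockdown: 100 nM siRNA, 48h, RAW264.7. Stimulation: Pam3CSK4 5 h, then LipidA via TransIT-TKO 24 h. Output: supernatant IL-1a HTRF, negative-control-normalized, log robust z-score; viability by CellTiter-Glo.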

z-score, active:
GGGCAAACCGGAAAAACAGTT against Ccdc71 -2.06
GCAGGACAACCAGCUGGUATT against Tmem107 3.43
GGUCUUGGCACAAUUACAUTT against Actl6a -2.07
GGUAUGAUGAAAAUACACATT against Mmp1a 2.56
GCAGUUGUCACUGGCAAGUTT against Aqp2 2.21
GGAGCAACUACAAACAUCUTT against Acss2 2.35
GGGUUAGGCCAGUUCUGAUTT against Reg3d -2.08
GGACGAGGAGUACGAGCAATT against Nfkbia 2.6
GGCGGACUUGGAUUACAGCTT against Rassf10 2.21
CGAAGGGAAGCAAAAUACATT against Bend5 2.11
GCGUAUUCAGCUGGGAUAGTT against Marveld2 -2.42
GGAGAUUAGUUACUUCCAGTT against Slc1a7 3.5
GGAGAUGUGUUGAGUUUUCTT against Abcg2 4.47
GCAUCUCAAGACGAUGGAUTT against Akap8l 2.3
GGUGCACACCAAUGUUCUGTT against Efemp2 2.03
GCCUUACUGACUCGUGUCCTT against Ccp110 -2.33
CCAAACCAGUGGAGUCCAUTT against Slc7a14 -2.26
GCAGUUCCCAUAGUUUUCUTT against Il1r2 6.07
CAAACUGGGUCCCAAUGAATT against Ndufa4 2.7
CCACGGGAGACAAGAUUCUTT against Hmbs 3.18
GGAAGAAGAAGGAGCUAGATT against Slu7 -2.2
GGCUAGCAUUAGCCACAGATT against Enpp3 -2.33

z-score, inactive:
GGCAGCUUUCCUAUUGAAUTT against Tex19.1 0.233
GCGCACACCCUACUUGAUUTT against Pcdh20 1.08
GGGCUGAAUAAGGAACUGUTT against Nudt16l2 1.46
GGACAGUUUAAGGACAACATT against Morn2 0.18
CCCUUUCGACAGAUUAGACTT against Zfp69 -1.23
GGUUAUCCAGAGAGAAGGATT against Asxl2 0.399
CCCAGUAUCAGACUAUCAUTT against Inpp4a -0.178
CAGCGGCCGCGCUUCACCGTT against 4930404N11Rik 0.92
GGACUUCUUAACCGCCCUGTT against Sirt5 0.355
GGAUCUUUGCUACAAAAACTT against Fhl5 0.48
GGAGUUUACGGCUAUUGACTT against Adap2 -0.884
GGACUUGAAAGAUAAAUAGTT against Crx 0.163
CCCUCAGAUUCAAAAAGUGTT against Krt1 0.233
GGUGGCUAAAAGCUCUUCCTT against Odc1 1.9
GGGAAAUGUUUUCCAAAGATT against Tep1 0.776
GGAAAAAUCAGUUUCGUCUTT against Dgkq 0.305
GGCUGUUUGGCUUGUUUAATT against Golga7 1.82
GCAGAUCAAAUUUAGCUGATT against Wwc2 0.266
GCGUAGCUGUAGUGAACCATT against Erh 1.78
GGCUGAAUCGGCAUUUCCATT against Klhdc3 -0.184
GCGCAAACAACACAUCGUCTT against Ccpg1 0.503
CCAAUUUCCUUUCAGACUGTT against Cxxc4 -1.2
GCCUUAAUGCUUCAAGGUGTT against Hspd1 0.021
GGACCCAUUGGUCAUCAUATT against Tent5b 0.18
CGAGCACCUAUUCAUCAUATT against Tdo2 0.889
GCUUCGGAAUCGGUUACCATT against Alg2 -1.28
GCUGUGUAGCAUUUUAACATT against Ank2 -0.0376
GAUAAUUUGCACAUCCUCUTT against Nrn1l -0.999
GGAGUGUGUAAAGACAUAATT against Rnase2a -0.685
GGCUUUCCUUCGGAAGAAUTT against Abca14 -1.15
GCCUGUUCUAUGUUACUGGTT against Olfr320 -1.99
GUCAGAACCAUAGCCAUGATT against Vmn1r202 -0.623
GGAAAUCUUUGAGUUUGAATT against Clca1 -0.0578
CCAGAUCAUCGUGCAGAAUTT against E4f1 0.557
GGAGAAAACACAAUGUCUUTT against Limd1 0.441
GCCACAGGCCAAGAUCAUUTT against Pafah1b2 -0.614
CGUAGAUCUGGAUUGCUUUTT against Poli 1.74
CCUGUCCAGGGUUUGACCATT against Man2c1 -1.12
CCCGUCCCAUCCAUUAUUUTT against Zfp787 -1.19
CGCUACGUCCAGUAUCACCTT against Tmem192 -0.471
GGAAAGGCUGUUUCCUACCTT against Atox1 1.05
GGCGCAAUGCUCAUGUGAATT against Gzmc -0.54
CCCUAUGGACUGAGUUUGUTT against Olfr183 -0.036
GGAUCCACAGUCAUUCAGATT against Sike1 1.13
GGCUCUCUUUAGAACAGACTT against Rad17 0.479
GGUGAUGGUCCAGAUUAACTT against Plpbp -0.0895
GCAAGAAGGGACACAGUUUTT against Plk1 0.276
CCACUGUGUGACAUUAAAGTT against Metap2 -0.799
GCUACAUGAUGUUCAUACUTT against Srpx 0.38
CCGAAUACGUGAAGACGCATT against Slc25a1 -0.967
GCGGUAAGAACGUGGAACUTT against Tent5b 0.536
GGAGACGAGAGGAUCCUCUTT against Chga -1.56
GGCCAUAUCUUAAAGUUAATT against Hcfc1r1 -0.246
CCUAUAAAGCUCUAAAGGATT against Caprin1 0.115
GCUCCUAUUACUGAAUUUATT against Olfr749 -0.445
GCAGCAGUUGGCUAAAACATT against Bbof1 -1.14
GGUCAAACAAGAAACAGUUTT against Prdm1 0.417
GUGAAGGCCCAUGGCAAGATT against Hbb-b1 -0.235
GGAUAAUUUAAACAUGGGATT against Cd276 -1.08
GGAGGAAAGACGAAUCAACTT against Clcn7 1.44
GGAUCACUUUUAGUUUUCUTT against C230013L11Rik -0.0242
GGUUAUUUCUGAAAUGUGCTT against Fbxl4 -1.3
GGAGAACUUAAAGCACAAUTT against Plxnb1 0.179
GGACAAAUGGUAUUGUAGUTT against Coa5 -1.72
GCACUUCCGACUUUUUCACTT against Mettl24 -1.69
GUUCUGAAAAUAGAAUAAUTT against Vmn1r16 0.237
CCAUGGUCUAGCACAGUGGTT against Cpn2 -0.079
GGGUAAGCCAAGAAGAAGUTT against Rgs4 -1.01
GGACCCAUCGAAACCUCUATT against Pirb -0.0759
GCUAUGUCAACAGUAACAUTT against Mmel1 -0.683
CCUUCCAACUCUUCUCCUCTT against H2-T3 0.915
GCAAGACCCUUCGAGUGAATT against Nkd2 -1.2
GGGACCUCCAUCGUAUUUGTT against Slc29a4 0.71
GGAGAUCCUUCAUUACCUGTT against Psap -1.34
GGUUAGAAAACAAUAUCAGTT against 9530053A07Rik 0.88
GGUUUCCAGUUAUCUUAAUTT against Glipr1l2 1.46
GCUCACUUGUAGUGCUUUATT against Arf2 1.88
CCAAUUUACGACAAAUCGUTT against Entpd4 -0.56
GGUUAACCUGAGAAAAAUGTT against Mkrn1 0.734
GGUGGUUGAAGAAAUGGCUTT against Timm8a1 -0.364
GGCUCUGCUGGAUAUCAUGTT against Med24 -1.08
GGAAGAAGGAAGGUUCAGATT against Strm -0.581
GCUCGAAUGUGUAAAGACGTT against Csnk1e 0.982
GGAAGCCACGGUCAUGUGUTT against Trim9 0.746
GGCUUUACGUGACAAAGAUTT against 4933430I17Rik 0.266
CCACAAGUUCACUAAGGAGTT against Six3 0.193
